# ± gives the standard deviation of the averaged measurements. Of roughly 5,400 targets only a part is listed; those with the largest changes were picked by preference.
# Compound: Nc1nc2c(ncn2[C@@H]2O[C@H](COP(=O)(O)OP(=O)(O)OP(=O)(O)O)[C@@H](O)[C@H]2O)c(=O)[nH]1 [guanosine triphosphate]
# Experiment: NP40-soluble protein abundance relative to vehicle (solubility fold change) (ratio); higher = more soluble protein in presence of GTP
# Procedure, shortened: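 Jurkat crude lysate (Dounce-homogenised) was treated with eight concentrations from 0.1 to 10 mM for 10 min at room temperature, then 3 min at 37 °C. It was solubilised with 0.8% NP40 and benzonase (60 min, 4 °C) and ultracentrifuged, and the supernatant was TMT-labelled for LC-MS/MS. Intensities were vsn-normalised, and the value is the fold change against the NP40-processed vehicle per replicate, from three independent experiments.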
# Sequence of UniProt Q9H3N1 (Q9H3N1 whole entry): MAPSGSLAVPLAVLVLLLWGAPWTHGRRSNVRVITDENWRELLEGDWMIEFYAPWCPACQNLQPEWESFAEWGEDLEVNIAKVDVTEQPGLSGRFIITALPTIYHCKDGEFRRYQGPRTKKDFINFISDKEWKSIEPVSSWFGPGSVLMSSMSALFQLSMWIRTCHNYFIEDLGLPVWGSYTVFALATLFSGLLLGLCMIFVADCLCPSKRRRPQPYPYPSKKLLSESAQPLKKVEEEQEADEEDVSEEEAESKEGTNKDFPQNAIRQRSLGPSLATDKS
# Sequence of UniProt Q9NPF5 (Q9NPF5 whole entry): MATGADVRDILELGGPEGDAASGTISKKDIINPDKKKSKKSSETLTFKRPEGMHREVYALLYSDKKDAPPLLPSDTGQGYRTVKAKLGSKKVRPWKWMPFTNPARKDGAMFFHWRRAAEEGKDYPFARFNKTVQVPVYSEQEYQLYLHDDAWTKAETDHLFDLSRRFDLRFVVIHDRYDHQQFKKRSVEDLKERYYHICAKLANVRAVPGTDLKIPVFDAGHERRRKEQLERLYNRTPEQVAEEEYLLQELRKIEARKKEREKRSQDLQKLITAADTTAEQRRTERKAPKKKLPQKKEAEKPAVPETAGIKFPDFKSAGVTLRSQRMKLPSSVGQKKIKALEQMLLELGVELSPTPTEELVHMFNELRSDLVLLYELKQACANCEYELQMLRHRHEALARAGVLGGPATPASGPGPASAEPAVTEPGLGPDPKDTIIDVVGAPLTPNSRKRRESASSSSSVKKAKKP
# Sequence of UniProt Q9NVX0 (Q9NVX0 whole entry): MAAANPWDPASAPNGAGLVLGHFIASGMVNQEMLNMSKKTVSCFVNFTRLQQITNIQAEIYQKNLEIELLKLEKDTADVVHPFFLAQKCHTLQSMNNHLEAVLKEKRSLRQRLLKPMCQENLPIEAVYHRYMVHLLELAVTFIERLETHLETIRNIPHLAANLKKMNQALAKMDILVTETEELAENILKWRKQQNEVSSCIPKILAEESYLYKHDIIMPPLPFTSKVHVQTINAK
# Sequence of UniProt Q9H0C8 (Q9H0C8 whole entry): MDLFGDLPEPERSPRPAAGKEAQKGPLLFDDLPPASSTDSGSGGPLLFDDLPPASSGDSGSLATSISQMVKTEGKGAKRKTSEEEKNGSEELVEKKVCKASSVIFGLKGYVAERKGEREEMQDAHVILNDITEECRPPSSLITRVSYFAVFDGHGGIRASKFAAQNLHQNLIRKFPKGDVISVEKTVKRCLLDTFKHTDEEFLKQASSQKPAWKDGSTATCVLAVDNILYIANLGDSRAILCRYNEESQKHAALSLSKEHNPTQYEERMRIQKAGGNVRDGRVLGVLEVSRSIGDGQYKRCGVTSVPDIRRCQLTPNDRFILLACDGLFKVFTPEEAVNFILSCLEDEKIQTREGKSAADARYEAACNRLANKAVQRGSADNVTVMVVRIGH
# Sequence of UniProt Q9HA47 (Q9HA47 whole entry): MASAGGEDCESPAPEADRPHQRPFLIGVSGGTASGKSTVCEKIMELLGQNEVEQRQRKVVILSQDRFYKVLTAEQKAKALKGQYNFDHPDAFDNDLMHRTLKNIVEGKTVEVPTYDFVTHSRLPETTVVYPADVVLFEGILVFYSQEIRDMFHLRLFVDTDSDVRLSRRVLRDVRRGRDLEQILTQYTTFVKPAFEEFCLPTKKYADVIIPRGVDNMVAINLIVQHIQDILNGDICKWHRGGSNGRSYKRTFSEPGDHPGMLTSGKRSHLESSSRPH
# Sequence of UniProt Q9H0F7 (Q9H0F7 whole entry, one chain of several): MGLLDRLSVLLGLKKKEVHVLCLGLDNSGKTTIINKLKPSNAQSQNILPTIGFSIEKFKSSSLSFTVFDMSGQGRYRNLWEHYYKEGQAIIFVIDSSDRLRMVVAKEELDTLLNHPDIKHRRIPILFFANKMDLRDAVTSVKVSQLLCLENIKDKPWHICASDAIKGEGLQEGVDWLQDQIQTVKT
# Sequence of UniProt Q92828 (Q92828 whole entry): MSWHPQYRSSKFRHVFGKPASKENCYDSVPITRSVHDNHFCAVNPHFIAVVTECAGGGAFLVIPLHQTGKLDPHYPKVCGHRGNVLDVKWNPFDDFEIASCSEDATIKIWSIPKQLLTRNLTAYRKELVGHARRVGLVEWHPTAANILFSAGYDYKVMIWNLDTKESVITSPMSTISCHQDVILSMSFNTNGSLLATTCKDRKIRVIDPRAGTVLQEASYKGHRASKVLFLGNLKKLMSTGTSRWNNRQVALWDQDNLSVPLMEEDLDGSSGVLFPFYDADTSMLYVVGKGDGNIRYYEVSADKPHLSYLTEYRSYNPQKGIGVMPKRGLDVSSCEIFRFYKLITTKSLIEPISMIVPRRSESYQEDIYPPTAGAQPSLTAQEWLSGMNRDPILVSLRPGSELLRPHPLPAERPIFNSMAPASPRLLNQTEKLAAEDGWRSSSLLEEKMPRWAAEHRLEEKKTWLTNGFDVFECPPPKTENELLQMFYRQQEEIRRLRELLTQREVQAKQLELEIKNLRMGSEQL
# Sequence of UniProt Q9Y5K8 (Q9Y5K8 whole entry): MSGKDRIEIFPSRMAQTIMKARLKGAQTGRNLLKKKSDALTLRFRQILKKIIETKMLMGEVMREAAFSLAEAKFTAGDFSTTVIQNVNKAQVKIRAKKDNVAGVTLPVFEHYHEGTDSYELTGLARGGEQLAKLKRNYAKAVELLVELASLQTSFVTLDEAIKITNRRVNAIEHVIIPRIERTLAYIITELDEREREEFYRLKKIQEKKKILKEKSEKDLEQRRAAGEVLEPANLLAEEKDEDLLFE
# Sequence of UniProt Q9Y2C4 (Q9Y2C4 whole entry): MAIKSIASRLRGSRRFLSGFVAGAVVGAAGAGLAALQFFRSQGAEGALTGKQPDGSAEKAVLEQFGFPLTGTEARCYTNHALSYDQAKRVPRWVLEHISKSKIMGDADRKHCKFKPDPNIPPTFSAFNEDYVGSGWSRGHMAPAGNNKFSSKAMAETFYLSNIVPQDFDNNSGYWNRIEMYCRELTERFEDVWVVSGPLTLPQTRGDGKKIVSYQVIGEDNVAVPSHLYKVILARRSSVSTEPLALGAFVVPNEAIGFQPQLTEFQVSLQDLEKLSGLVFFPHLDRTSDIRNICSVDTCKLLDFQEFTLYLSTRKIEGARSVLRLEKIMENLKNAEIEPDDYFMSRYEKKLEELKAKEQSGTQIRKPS
# Sequence of UniProt Q92900 (Q92900 whole entry): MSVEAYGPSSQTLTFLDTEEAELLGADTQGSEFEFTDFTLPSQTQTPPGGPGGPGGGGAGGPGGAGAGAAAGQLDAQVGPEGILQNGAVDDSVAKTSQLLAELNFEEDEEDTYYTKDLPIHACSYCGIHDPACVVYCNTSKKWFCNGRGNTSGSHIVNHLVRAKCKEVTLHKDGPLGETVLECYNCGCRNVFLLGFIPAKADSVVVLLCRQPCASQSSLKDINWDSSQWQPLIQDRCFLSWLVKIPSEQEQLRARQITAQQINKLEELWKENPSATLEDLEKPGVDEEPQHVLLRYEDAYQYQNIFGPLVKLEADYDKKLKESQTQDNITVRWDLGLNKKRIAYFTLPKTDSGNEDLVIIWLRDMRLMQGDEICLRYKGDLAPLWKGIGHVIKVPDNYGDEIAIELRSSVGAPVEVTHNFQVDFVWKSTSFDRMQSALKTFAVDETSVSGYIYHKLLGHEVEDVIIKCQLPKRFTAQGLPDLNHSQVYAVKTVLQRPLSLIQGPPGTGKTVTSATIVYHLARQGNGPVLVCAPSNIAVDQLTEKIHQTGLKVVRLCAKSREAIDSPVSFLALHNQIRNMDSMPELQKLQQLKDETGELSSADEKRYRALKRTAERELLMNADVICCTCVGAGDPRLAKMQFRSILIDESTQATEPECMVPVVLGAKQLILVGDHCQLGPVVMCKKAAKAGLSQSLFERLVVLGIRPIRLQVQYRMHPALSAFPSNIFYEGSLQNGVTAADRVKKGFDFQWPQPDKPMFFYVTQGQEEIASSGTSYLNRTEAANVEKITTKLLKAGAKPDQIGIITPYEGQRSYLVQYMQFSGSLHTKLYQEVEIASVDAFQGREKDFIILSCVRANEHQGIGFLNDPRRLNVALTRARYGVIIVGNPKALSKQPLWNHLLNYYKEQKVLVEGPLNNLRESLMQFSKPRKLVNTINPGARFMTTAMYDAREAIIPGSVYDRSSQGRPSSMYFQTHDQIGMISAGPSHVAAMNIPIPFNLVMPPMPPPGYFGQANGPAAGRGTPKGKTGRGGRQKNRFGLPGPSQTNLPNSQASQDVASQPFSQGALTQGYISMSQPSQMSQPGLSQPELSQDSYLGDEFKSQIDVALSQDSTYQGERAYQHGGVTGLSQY
# Sequence of UniProt Q9NY12 (Q9NY12 whole entry): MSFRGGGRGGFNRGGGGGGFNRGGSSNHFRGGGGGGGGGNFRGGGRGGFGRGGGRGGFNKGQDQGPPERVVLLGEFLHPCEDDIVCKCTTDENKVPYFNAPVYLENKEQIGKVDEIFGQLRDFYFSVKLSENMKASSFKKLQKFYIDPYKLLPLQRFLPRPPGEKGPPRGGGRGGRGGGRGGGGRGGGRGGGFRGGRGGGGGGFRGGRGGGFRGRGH
# Sequence of UniProt Q96BY9 (Q96BY9 whole entry, one chain of several): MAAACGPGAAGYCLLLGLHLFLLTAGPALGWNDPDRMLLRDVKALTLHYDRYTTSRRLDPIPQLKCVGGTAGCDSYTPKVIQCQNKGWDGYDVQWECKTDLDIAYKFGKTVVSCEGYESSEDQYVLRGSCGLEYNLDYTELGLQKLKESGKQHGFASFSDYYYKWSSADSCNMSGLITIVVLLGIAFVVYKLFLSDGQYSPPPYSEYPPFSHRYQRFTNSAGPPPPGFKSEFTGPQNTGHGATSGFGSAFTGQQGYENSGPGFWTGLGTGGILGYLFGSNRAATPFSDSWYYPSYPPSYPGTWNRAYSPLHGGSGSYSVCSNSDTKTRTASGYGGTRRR
# Sequence of UniProt Q9Y696 (Q9Y696 whole entry): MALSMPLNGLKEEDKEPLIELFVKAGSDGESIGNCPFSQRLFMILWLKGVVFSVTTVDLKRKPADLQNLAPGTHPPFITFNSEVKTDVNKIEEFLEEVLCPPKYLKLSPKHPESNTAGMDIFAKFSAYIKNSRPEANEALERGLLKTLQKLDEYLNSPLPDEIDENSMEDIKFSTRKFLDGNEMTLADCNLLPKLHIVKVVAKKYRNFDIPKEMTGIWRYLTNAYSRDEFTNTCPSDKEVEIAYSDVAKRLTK
Target,NP40-soluble protein abundance (concentration: 0.1mM),NP40-soluble protein abundance (concentration: 0.5mM),NP40-soluble protein abundance (concentration: 1mM),NP40-soluble protein abundance (concentration: 2mM),NP40-soluble protein abundance (concentration: 4mM),NP40-soluble protein abundance (concentration: 6mM),NP40-soluble protein abundance (concentration: 8mM),NP40-soluble protein abundance (concentration: 10mM)
UniProt Q9BVI0|A0A0A0MT13|Q5JWZ0|Q5JXL1,1.11 ± 0.068,1.07 ± 0.12,1.19 ± 0.078,1.27 ± 0.057,1.52 ± 0.056,1.553 ± 0.012,1.77 ± 0.08,1.71 ± 0.071
RNF181 (UniProt Q9P0P0),0.961 ± 0.027,0.925 ± 0.028,1.05 ± 0.077,1.03 ± 0.045,1.01 ± 0.013,1.02 ± 0.05,1.04 ± 0.1,1.09 ± 0.075
UniProt Q9H8M2|Q9H8M2-3|Q9H8M2-6,0.966 ± 0.054,1.05 ± 0.13,1.03 ± 0.085,0.995 ± 0.033,1.04 ± 0.11,1.13 ± 0.12,1.11 ± 0.029,1.09 ± 0.04
UniProt Q96T23|Q96T23-2,1.02 ± 0.028,1.09 ± 0.081,1.25 ± 0.014,1.45 ± 0.1,1.72 ± 0.22,2.07 ± 0.29,2.49 ± 0.49,2.71 ± 0.62
UniProt Q96BY9|H0YAZ1,1.08 ± 0.15,1.08 ± 0.064,1.09 ± 0.15,1.1 ± 0.094,1.03 ± 0.11,1.01 ± 0.1,1.05 ± 0.19,1.07 ± 0.22
ATP6V1D (UniProt Q9Y5K8),1.04 ± 0.016,1.06 ± 0.03,1.04 ± 0.03,1.06 ± 0.022,1.056 ± 0.0052,1.03 ± 0.05,1.02 ± 0.045,0.992 ± 0.018
DMAP1 (UniProt Q9NPF5),1.04 ± 0.056,1.06 ± 0.059,1.11 ± 0.079,1.17 ± 0.099,1.22 ± 0.12,1.24 ± 0.15,1.29 ± 0.2,1.26 ± 0.18
UniProt Q9NVX0|Q9NVX0-2|Q9NVX0-3,0.873 ± 0.21,0.823 ± 0.036,1.02 ± 0.079,1.05 ± 0.083,1.01 ± 0.12,0.996 ± 0.14,0.963 ± 0.022,1.02 ± 0.17
UniProt Q9H3N1,0.957 ± 0.055,0.947 ± 0.043,0.935 ± 0.04,0.871 ± 0.062,0.858 ± 0.071,0.878 ± 0.091,0.885 ± 0.053,0.859 ± 0.065
UniProt Q9NZM5,0.985 ± 0.053,0.939 ± 0.14,1.04 ± 0.083,1.03 ± 0.17,1.05 ± 0.16,1.07 ± 0.21,1.18 ± 0.17,1.13 ± 0.093
ILKAP (UniProt Q9H0C8),0.959 ± 0.034,0.95 ± 0.023,0.905 ± 0.049,0.904 ± 0.058,0.88 ± 0.058,0.897 ± 0.048,0.87 ± 0.049,0.869 ± 0.065
VPS35 (UniProt Q96QK1),1.03 ± 0.082,1.04 ± 0.093,0.913 ± 0.048,0.958 ± 0.13,0.929 ± 0.11,0.912 ± 0.086,0.833 ± 0.048,0.868 ± 0.093
UniProt Q9HA47|Q9HA47-3|Q9HA47-4,1.01 ± 0.02,0.946 ± 0.037,1.05 ± 0.1,0.966 ± 0.056,0.98 ± 0.1,0.987 ± 0.034,0.983 ± 0.12,0.958 ± 0.024
UniProt Q9Y2C4|Q9Y2C4-3|Q9Y2C4-4,1.2 ± 0.083,1.12 ± 0.049,1.11 ± 0.083,1.14 ± 0.088,1.08 ± 0.033,1.07 ± 0.081,1.01 ± 0.034,1.03 ± 0.044
TMOD3 (UniProt Q9NYL9),0.878 ± 0.033,0.855 ± 0.044,1.03 ± 0.039,1.01 ± 0.029,1.02 ± 0.019,1.02 ± 0.026,1 ± 0.048,1.08 ± 0.04
DDX23 (UniProt Q9BUQ8),1.04 ± 0.036,1.09 ± 0.067,1.19 ± 0.12,1.27 ± 0.075,1.55 ± 0.18,1.62 ± 0.19,1.89 ± 0.28,1.93 ± 0.23
CLIC4 (UniProt Q9Y696),1 ± 0.088,0.929 ± 0.063,0.966 ± 0.1,0.88 ± 0.1,0.976 ± 0.13,0.909 ± 0.1,0.973 ± 0.12,0.866 ± 0.08
X5CMH5 (UniProt Q03519),1.09 ± 0.036,1.08 ± 0.054,0.978 ± 0.028,1.01 ± 0.085,0.976 ± 0.063,0.951 ± 0.051,0.934 ± 0.015,0.918 ± 0.065
UniProt Q9NY12|Q9NY12-2,1.04 ± 0.097,1.06 ± 0.12,1.17 ± 0.2,1.34 ± 0.15,1.51 ± 0.24,1.72 ± 0.19,1.9 ± 0.27,2.35 ± 0.49
UniProt Q9Y3U8|J3QSB5,0.976 ± 0.084,0.987 ± 0.01,1.04 ± 0.075,0.994 ± 0.14,0.921 ± 0.12,0.855 ± 0.09,0.514 ± 0.13,0.919 ± 0.16
UniProt Q99828|Q99828-2,0.956 ± 0.08,0.981 ± 0.11,1.02 ± 0.081,1.02 ± 0.084,1.02 ± 0.092,1 ± 0.12,0.996 ± 0.11,0.911 ± 0.12
UniProt Q92900|Q92900-2,1.01 ± 0.025,1.01 ± 0.04,0.936 ± 0.034,0.971 ± 0.065,0.957 ± 0.049,0.937 ± 0.057,0.898 ± 0.035,0.884 ± 0.011
UniProt Q9BVP2|Q9BVP2-2,1.31 ± 0.073,1.3 ± 0.094,1.34 ± 0.11,1.51 ± 0.19,1.68 ± 0.17,1.73 ± 0.13,1.77 ± 0.2,1.88 ± 0.072
AFG3L2 (UniProt Q9Y4W6),0.998 ± 0.016,0.996 ± 0.016,0.946 ± 0.024,0.969 ± 0.022,0.977 ± 0.022,0.987 ± 0.04,0.988 ± 0.02,0.938 ± 0.014
UniProt Q9H0F7|Q9H0F7-2|A0A0J9YXT0,1.02 ± 0.063,1.03 ± 0.1,0.914 ± 0.011,0.986 ± 0.12,0.932 ± 0.065,0.904 ± 0.032,0.864 ± 0.061,0.882 ± 0.065
UniProt Q9Y2S2|Q9Y2S2-2,1.09 ± 0.12,0.991 ± 0.11,0.974 ± 0.12,0.971 ± 0.11,0.948 ± 0.12,0.922 ± 0.13,0.946 ± 0.15,0.912 ± 0.18
CORO2A (UniProt Q92828),1.08 ± 0.12,1.09 ± 0.11,1.11 ± 0.049,1.19 ± 0.047,1.31 ± 0.056,1.42 ± 0.075,1.42 ± 0.1,1.42 ± 0.058
UniProt Q9H832|Q9H832-2,1.04 ± 0.06,0.987 ± 0.061,0.9687 ± 0.0042,1.12 ± 0.056,0.927 ± 0.013,0.934 ± 0.043,0.91 ± 0.034,0.963 ± 0.064

# Source: the supplement of paper PMC6411743
